PubChem BioAssay (EPA / NIEHS)
Activity calls are given as the source filed them. Rule for the calls: active = hit-call score of the fitted dose curve at least 0.9, where 1 is the maximum; inactive = score below 0.9.

What was measured:
[1] = APR_HepG2_CellCycleArrest_24hr: Apredica 24-hour HepG2 Assay for Cell Cycle Arrest (AID 2282905); settings: imaging, actives raise or lower the signal;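 note: cell cycle arrest scored as ratio of 2N to 4N nuclear DNA content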
Summary of the method: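 HepG2 cells were exposed to compounds at 0.39–200 uM (ten concentrations, duplicate) in 0.5% v/v DMSO for 24 hr. After formaldehyde fixation and Triton permeabilization, Hoechst 33342-stained nuclei were imaged at 20x; DNA content was quantified, with bidirectional fitting against DMSO.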

[2] = APR_HepG2_NuclearSize_24hr: Apredica 24-hour HepG2 Assay for Nuclear Size (AID 2282907); settings: high-content imaging, actives raise or lower the signal
Summary of the method: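 HepG2 human liver cells were exposed for 24 hr to compounds at 0.39–200 uM (ten concentrations, duplicate) in 0.5% v/v DMSO. They were then formaldehyde-fixed, Triton-permeabilized and Hoechst 33342-stained, and nuclear diameter was imaged at 20x. Bidirectional fits were made against DMSO.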

[3] = APR_HepG2_CellLoss_24hr: Apredica 24-hour HepG2 Assay for Cell Loss (AID 2282908); settings: high-content imaging;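 for AC50: fit in both directions so a hit may be cell loss or gain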
Summary of the method: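 Compounds were tested at 0.39–200 uM in duplicate with 0.5% v/v DMSO final. Cells were then fixed in 3.7% formaldehyde, Hoechst 33342 nuclei were imaged at 20x by HCS, and cell number was fitted bidirectionally against DMSO.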

[4] = APR_HepG2_MicrotubuleCSK_24hr: Apredica 24-hour HepG2 Assay for Microtubule CSK Stabilty (AID 2282909); settings: HepG2 microtubule cytoskeleton imaging, actives raise or lower the signal
Summary of the method: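 HepG2 cells exposed 24 h to compounds at 0.39–200 uM (duplicate, 0.5% v/v DMSO final), then fixed, permeabilized and immunostained for alpha-tubulin with Hoechst 33342. Cytoskeleton imaged at 20x; bidirectional fit versus DMSO baseline.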

[5] = APR_HepG2_MitoticArrest_24hr: Apredica 24-hour HepG2 Assay for Mitotic Arrest (AID 2282910); settings: high-content imaging, actives raise or lower the signal
Summary of the method: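 HepG2 human liver cells were exposed to compounds at 0.39–200 uM (10 concentrations, duplicate) in 0.5% v/v DMSO for 24 hr, then fixed and immunostained for phospho-histone H3 with Hoechst 33342. Mitotic arrest came from HCS fluorescent imaging, fitted bidirectionally against DMSO.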

[6] = APR_HepG2_MitoMembPot_24hr: Apredica 24-hour HepG2 Assay for Mitochondrial Membrane Potential (AID 2282911); settings: imaging, actives raise or lower the signal
Summary of the method: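 Cells are dosed for 24 hr across 0.39 to 200 uM with solvent held at 0.5% DMSO. They are then stained with 250 nM MitoTracker Red CMXRos for 30 min, fixed in 3.7% formaldehyde and imaged.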

[7] = APR_HepG2_MitoMass_24hr: Apredica 24-hour HepG2 Assay for Mitochondrial Mass (AID 2282912); settings: high-content imaging, actives raise or lower the signal
Summary of the method: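 Human HepG2 liver cells were exposed for 24 hr to compounds at 0.39–200 uM (duplicates, 0.5% v/v DMSO final). They were stained live with 250 nM MitoTracker Red CMXRos for 30 min, fixed in 3.7% formaldehyde, and imaged by HCS fluorescence; signals were fitted bidirectionally against DMSO.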

[8] = APR_HepG2_p53Act_24hr: Apredica 24-hour HepG2 Assay for p53 Activation (AID 2282913); settings: high-content imaging, actives raise or lower the signal;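 note: p53 protein immunofluorescence averaged per cell in HepG2 with Hoechst nuclei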
Summary of the method: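 Human HepG2 liver cells; 24 hr cpd treatment, 0.39–200 uM, 0.5% DMSO final. Fixed in 3.7% formaldehyde, permeabilized with 0.5% Triton X-100, stained with anti-p53/Cy5 plus Hoechst 33342. Six images per well at 20x; gain or loss vs DMSO.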

[9] = APR_HepG2_CellCycleArrest_72hr: Apredica 72-hour HepG2 Assay for Cell Cycle Arrest (AID 2282914); settings: high-content imaging, actives raise or lower the signal
Summary of the method: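 Read-out is Hoechst-stained nuclear DNA content measured by automated fluorescence imaging (20x, six images per well), fitted in both directions relative to DMSO. Human HepG2 liver cells received 0.39–200 uM compound for 72 hr at 0.5% v/v DMSO.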

[10] = APR_HepG2_CellLoss_72hr: Apredica 72-hour HepG2 Assay for Cell Loss (AID 2282915); settings: high-content imaging
Summary of the method: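 HepG2 cells were exposed for 72 hr to compounds at 0.39–200 uM (ten concentrations, duplicate) in 0.5% v/v final DMSO. Nuclei were stained with Hoechst 33342 after 3.7% formaldehyde fixation, imaged at 20x, and counted; fits bidirectional versus DMSO.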

[11] = APR_HepG2_P-H2AX_72hr: Apredica 72-hour HepG2 Assay for H2AX Phosphorylation (AID 2282916); settings: imaging, actives raise or lower the signal;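 note: phospho-histone H2A.x immunostain intensity per cell marking DNA damage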
Summary of the method: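 HepG2 human liver cells were exposed for 72 hr to compounds at 0.39–200 uM (10 concentrations, duplicate per plate) in 0.5% v/v DMSO. Fixed, permeabilized cells were immunolabeled for phospho-histone H2A.x with Hoechst 33342 and imaged by HCS fluorescence; bidirectional fit versus DMSO.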

[12] = APR_HepG2_MitoMembPot_72hr: Apredica 72-hour HepG2 Assay for Mitochondrial Membrane Potential (AID 2282917); settings: imaging, actives raise or lower the signal
Summary of the method: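 HepG2 cells exposed 72 h to compounds at 0.39–200 uM (0.5% v/v DMSO, duplicates); MitoTracker Red CMXRos 250 nM loaded 30 min before 3.7% formaldehyde fixation, imaged by HCS fluorescence. Bidirectional fit versus DMSO.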

[13] = APR_HepG2_MitoticArrest_72hr: Apredica 72-hour HepG2 Assay for Mitotic Arrest (AID 2282918); settings: high-content imaging, actives raise or lower the signal
Summary of the method: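 Read-out is phospho-histone H3 immunofluorescence with Hoechst nuclear segmentation, imaged at 20x. Human HepG2 liver cells received ten concentrations (0.39–200 uM, final DMSO 0.5% v/v) for 72 hr before fixation. Gain or loss of signal was fitted relative to DMSO.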

[14] = APR_HepG2_MicrotubuleCSK_72hr: Apredica 72-hour HepG2 Assay for Microtubule CSK Stabilty (AID 2282919); settings: HepG2 microtubule cytoskeleton, high-content imaging, actives raise or lower the signal
Summary of the method: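 HepG2 human liver cells were dosed for 72 h at ten concentrations from 0.39 to 200 uM in duplicate (0.5% v/v DMSO final). Fixed, permeabilized cells were immunostained for alpha-tubulin (Cy5) with a Hoechst counterstain and imaged at 20x.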

[15] = APR_HepG2_StressKinase_72hr: Apredica 72-hour HepG2 Assay for Stress Kinase (AID 2282921); settings: HepG2 stress kinase (phospho-c-Jun) imaging, actives raise or lower the signal
Summary of the method: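 Cells were exposed for 72 h to ten concentrations (0.39–200 uM, duplicate) at 0.5% v/v DMSO final, then fixed with 3.7% formaldehyde, permeabilized and immunostained for phospho-c-Jun (Cy3 secondary) with Hoechst nuclear counterstain.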

[16] = APR_HepG2_StressKinase_24hr: Apredica 24-hour HepG2 Assay for Stress Kinase (AID 2282922); settings: HepG2 stress kinase (phospho-c-Jun) imaging, actives raise or lower the signal
Summary of the method: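 HepG2 cells exposed 24 hr to compound at 0.39–200 uM (10 concentrations, duplicate), 0.5% v/v DMSO final. Fixed in 3.7% formaldehyde, permeabilized with Triton X-100, immunolabeled for phospho-c-Jun with Hoechst 33342; HCS fluorescence imaging, bidirectional fit versus DMSO.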

[17] = APR_HepG2_p53Act_72hr: Apredica 72-hour HepG2 Assay for p53 Activation (AID 2282923); settings: high-content imaging, actives raise or lower the signal;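 note: average cellular p53 protein immunofluorescence intensity in HepG2 cells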
Summary of the method: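 Cells were dosed for 72 hr with compounds at 0.39–200 uM in duplicate (final DMSO 0.5% v/v), then fixed in 3.7% formaldehyde, permeabilized with Triton X-100 and immunostained for p53 (Cy5) with Hoechst 33342 nuclear counterstain.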

[18] = APR_HepG2_MitoMass_72hr: Apredica 72-hour HepG2 Assay for Mitochondrial Mass (AID 2282924); settings: high-content imaging, actives raise or lower the signal;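 note: MitoTracker Red CMXRos stain intensity per cell imaged as mitochondrial mass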
Summary of the method: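 HepG2 cells were exposed for 72 hr to compounds at 0.39–200 uM (ten concentrations, duplicate, 0.5% v/v DMSO final). Live cells were stained with 250 nM MitoTracker Red CMXRos for 30 min, then fixed in 3.7% formaldehyde and imaged by HCS fluorescence.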

[19] = APR_HepG2_NuclearSize_72hr: Apredica 72-hour HepG2 Assay for Nuclear Size (AID 2282925); settings: high-content imaging, actives raise or lower the signal
Summary of the method: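 HepG2 cells were exposed to compounds at ten concentrations from 0.39 to 200 uM (duplicate, 0.5% DMSO final) for 72 hr. After fixation in 3.7% formaldehyde, nuclei were stained with Hoechst 33342 (2 ug/mL) and imaged at 20x.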

[20] = APR_HepG2_P-H2AX_24hr: Apredica 24-hour HepG2 Assay for H2AX Phosphorylation (AID 2282920); settings: high-content imaging, actives raise or lower the signal
Summary of the method: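 HepG2, 24 hr, cpd 0.39–200 uM (10 conc, duplicate), DMSO 0.5% v/v final. Fix 3.7% formaldehyde, Triton X-100 permeabilize, anti-phospho-H2A.x 1:200 + Hoechst 2 ug/mL. Imaged, bidirectional fit vs DMSO.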

Measured: AC50

C1=Cc2cccc3cccc1c23
not listed: [20]
inactive: all other assays above

O=C(N[C@H](c1ccccc1)[C@@H]1CN2CCC1CC2)c1c(Cl)ccc(C(F)(F)F)c1Cl
active: [1] 60.8 µM | [2] 88.8 µM | [3] 120 µM | [5] 78.7 µM | [9] 30.6 µM | [10] 64 µM | [11] 44 µM | [13] 24 µM | [20] 117 µM
not listed: [8]
inactive: all other assays above

O=Cc1ccco1
not listed: [8]
inactive: all other assays above

Clc1ccc(Cl)c(Cl)c1
not listed: [8]
inactive: all other assays above

CCCCCCCCOC(=O)c1ccc(C(=O)OCCCCCCCC)c(C(=O)OCCCCCCCC)c1
not listed: [8]
inactive: all other assays above

C=CCc1ccc2c(c1)OCO2
active: [6] 0.0311 µM
not listed: [8]
inactive: all other assays above

Cc1ccc(N=C=O)cc1N=C=O
not listed: [8]
inactive: all other assays above

CCCCCCCCCCCCCN1CC(C)OC(C)C1 (configuration not stated)
active: [2] 105 µM | [3] 91.8 µM | [4] 166 µM | [5] 97.6 µM | [7] 189 µM | [9] 70.4 µM | [10] 78.9 µM | [20] 76.6 µM
not listed: [8]
inactive: all other assays above

COC(=O)c1ccccc1N
not listed: [8]
inactive: all other assays above

CCCCC(CC)COC(=O)c1ccc(C(=O)OCC(CC)CCCC)c(C(=O)OCC(CC)CCCC)c1 (configuration not stated)
not listed: [20]
inactive: all other assays above

Oc1ccc2ccc3cccc4ccc1c2c34
inactive: [1] | [2] | [4] | [9] | [15] | [17]
active: [3] 77.9 µM | [5] 82.2 µM | [6] 30.6 µM | [7] 31.9 µM | [8] 49.1 µM | [10] 84 µM | [11] 50.3 µM | [12] 75.4 µM | [13] 63.9 µM | [14] 85.4 µM | [16] 80.8 µM | [18] 46.4 µM | [19] 69.6 µM

CC(O)CCO (configuration not stated)
not listed: [8]
inactive: all other assays above

Cc1ccc(N)c(N)c1
not listed: [8]
inactive: all other assays above
